FLuc modulator = inhibits or activates purified firefly luciferase, miR-21 counter-screen | purified FLuc, Km substrates, luminescence inhibition | Potency, µM (highest dose often 57.5 µM), without a hit: top-dose activity change, negative = inhibition, usual class: inhibitors | 360,000 tested, 6.9% active | AID 588342;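 note: plate controls were vehicle for no effect and reference inhibitor for full effect; nearly all actives have a fitted effect of over 55% in size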
Target sequence (P08659 whole entry, looked up): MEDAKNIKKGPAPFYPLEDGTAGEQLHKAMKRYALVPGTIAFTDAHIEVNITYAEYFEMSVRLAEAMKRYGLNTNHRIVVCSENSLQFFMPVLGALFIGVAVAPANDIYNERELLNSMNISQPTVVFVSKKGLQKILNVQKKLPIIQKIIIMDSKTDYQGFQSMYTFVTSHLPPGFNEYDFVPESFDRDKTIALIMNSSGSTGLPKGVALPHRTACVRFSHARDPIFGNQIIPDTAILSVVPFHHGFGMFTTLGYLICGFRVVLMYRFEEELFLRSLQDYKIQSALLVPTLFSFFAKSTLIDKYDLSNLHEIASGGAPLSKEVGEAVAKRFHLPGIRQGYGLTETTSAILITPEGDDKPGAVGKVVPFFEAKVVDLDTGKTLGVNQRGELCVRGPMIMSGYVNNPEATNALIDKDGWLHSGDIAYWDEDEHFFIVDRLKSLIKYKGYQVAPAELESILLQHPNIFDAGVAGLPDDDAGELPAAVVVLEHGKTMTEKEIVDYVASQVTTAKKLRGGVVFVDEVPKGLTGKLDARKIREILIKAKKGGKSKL
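Biochemical qHTS of compounds, final roughly 60 µM downward over six points, against 10 nM purified firefly luciferase using Km concentrations of substrates (10 uM D-luciferin, 10 uM ATP) in Tris acetate pH 7.5 buffer; luminescence output.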
NPC1 promoter act = NPC1 promoter activation. Huh7 NPC1 promoter luciferase reporter, 24 h. Potency, µM (doses to about 9.22 µM), for the others: at the highest dose activation, actives largely listed as activators. 320,000 tested, 2.4% active; note: % of control where 0% means no effect; nearly all actives have a fitted effect of over 60% in size
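Cells: Huh7 expressing luciferase under the NPC1 promoter, 1500/well. Seeded 2 h, compound added, incubated 24 h at 37 °C. Luciferase reagent, 10 min ambient, then luminescence.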
Rab9 promoter act = activates the Rab9 promoter; Huh7 Rab9 promoter-luciferase reporter, luminescence, 24 h; Potency, µM (top dose mostly 9.22 µM), for inactives: at the top dose activation, negative = inhibition, usual class: activators; 320,000 tested, 2.8% active; AID 485297; note: % of control where 0% means no effect; nearly all actives have a fitted effect of over 60% in size
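Cells were plated at 1500 per well in reduced-serum medium with 10% FBS and left 2 h. Compound in DMSO was then added for 24 h at 37 °C. Reporter signal was read by luminescence after 10 min with luciferase detection reagent.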
ELG1 genotox = inducers of genotoxicity in HEK293T ELG1-luciferase cells; Potency, µM (top dose mostly 46 µM), for the others: at the top dose activity change, positive = activation, most hits filed as activators; 330,000 tested, 1.3% active; AID 504466; HEK293T ELG1-luciferase reporter, luminescence, 16 h; note: % of control where 0% means no effect; nearly all actives have a fitted effect of over 60% in size
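After overnight (16 hr) compound treatment at 37 °C, ELG1-luciferase HEK293T cells were lysed with ONE-Glo; luminescence quantified 30 min later at room temperature.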
SMN2 splice enh = enhancers of SMN2 splice variant expression | HEK293 SMN2-luciferase splicing reporter, luminescence, 30-36 h | Potency, µM (doses to about 46.1 µM), inactives show at the top dose activity change, positive = activation, hits mostly activators | 210,000 tested, 2.8% active | AID 1458; note: % of control where 0% means no effect; nearly all actives have a fitted effect of over 55% in size
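qHTS luciferase splicing reporter: luminescence rises when SMN2 exon 7 is included in transfected HEK293 cells. Compound exposure lasted 30-36 h at 37C, with 4.5 mM final sodium butyrate as control, followed by a ONE-Glo read.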
* = called active by the depositor; ? = inconclusive; · = no result given; [ ] = remark or other dose. Most compounds without a hit are left out; they make up all but 7.4% or so of the library. Calls come from the whole dose curve; as a rule, active = well fitted curve in the direction sought with a large enough effect; inconclusive = small, poorly fitted or top-dose-only effect, or another doubt; inactive = no such curve, though single readings can be large; an effect the other way counts as inactive or inconclusive. Potency is the fitted concentration of half-maximal effect.

SMILES	FLuc modulator	NPC1 promoter act	Rab9 promoter act	ELG1 genotox	SMN2 splice enh
CNC(=O)c1ccccc1Nc1ccc(SC(F)F)cc1	?	10.7%	22.2%	-0.2%	·
COc1ccc2cc([S+]([O-])Cc3ncc(C)c(OC)c3C)nc2c1	·	15.5%[46.1 µM]	13.2%[46.1 µM]	·	·
COc1ccc(OC)c(-c2cc(C(=O)NC3CCCC3)c3ccccc3n2)c1	6.8%	-0.9%	2.3%	-6.0%	·
CC(=O)N1CCN(c2ccc(NC(=O)c3ccccc3Cl)cc2)CC1	-3.7%	0.8%	2.4%	1.4%	·
C/C(CC(=O)Nc1ccc(Cl)c(C(F)(F)F)c1)=N\NC(=O)c1cccc(O)c1	-11.9%	-1.8%	0.3%	-3.2%	12.6%
O=S(=O)(c1ccc2c(c1)CCCC2)N1CCNCC1	7.3%	2.0%	1.8%	4.6%	·
O=C(CC1S/C(=N/N=C/C=C/c2ccccc2)NC1=O)Nc1ccc(C(=O)O)cc1 (stereo not given)	13.5µM*	-4.0%	-2.7%	-10.9%	-5.7%
CCOC(=O)Cc1csc(NC(=O)c2ccc3ncsc3c2)n1	15.1µM*	-22.7%	23.7%	3.0%	·
COc1cc2c(cc1OC)/C(=C/C(=O)c1ccc(C)cc1)NCC2	16.9µM*	-2.3%	5.7%	7.3%	·
Cc1ccc(C2=C/C(=C/c3cccs3)C(=O)O2)cc1	0.379µM*	2.2%	-0.3%	3.8%	-16.3%[1.84 µM]
CC(C)NC(=O)c1ccccc1-c1nc(-c2ccccc2Cl)no1	15.1µM*	2.2%	4.1%	0.4%	·
CCN(CC(=O)Nc1ccc2c(c1)OCCO2)C(=O)C(C)Oc1ccc(Cl)cc1 (stereo not given)	9.9%	-2.2%	-4.9%	0.0%	·
C(=C\c1nc(-c2ccncc2)no1)/c1ccccc1	-1.8%	-2.6%	-13.6%	-0.8%	·
COc1ccc(N(CC(=O)Nc2cccc(Cl)c2C)S(=O)(=O)c2c(C)nn(C)c2C)cc1	1.1%	·	·	·	-36.1%
Cc1c(C(=O)NNC(=O)c2cccnc2)cccc1[N+](=O)[O-]	·	·	·	0.1%	·
COc1cc(/C=N/NS(=O)(=O)c2ccc3ccccc3c2)ccc1OCc1ccc(C(=O)O)cc1	0.338µM*	0.631µM*	2µM*	?	·
Clc1ccc(-n2ncc3c(NCc4ccc5c(c4)OCO5)ncnc32)cc1	?	10.1%	6.7%	?	-13.8%
O=C(c1ccc2c(c1)N(Cc1c(F)cccc1Cl)C(=O)c1ccccc1S2)N1CCCC1	-5.6%	·	·	·	-17.0%
Nc1[nH]n(-c2ccccc2)c(=O)c1N=Nc1ccccc1[N+](=O)[O-]	?	2µM*	0.562µM*	3.16µM*	?
CC(=O)N/C(=C\c1ccc(F)cc1)C(=O)OCc1ccccc1	2.4%	-4.9%	-3.9%	-0.2%	·
CCn1ccnc1CNC(=O)c1ccc(OC2CCN(C(=O)COC)CC2)cc1	6.2%	0.1%	-6.2%	2.7%	·
O=C(Nc1ccccc1)c1cc2ccc3ccccc3c2s1	5.36µM*	?	?	?	·
Cc1nc2c(C(=O)NCCc3ccc(Cl)cc3)cnn2c(C)c1Cc1ccc(F)cc1	1.5%	·	·	·	·
CC(C)(C)C1CCC2(CC1)CC(=O)c1ccccc1O2 (stereo not given)	-1.5%	-4.7%	-2.1%	-0.3%	·
CCOc1ccc(N2Cc3ccccc3C2)cc1	12µM*	?	3.55µM*	23.1µM*	?
SMILES	FLuc modulator	NPC1 promoter act	Rab9 promoter act	ELG1 genotox	SMN2 splice enh
COc1ccc(NCC(=O)N/N=C(\C)c2cc3ccccc3o2)cc1	16.9µM*	8.8%	-2.6%	-3.1%	1.9%
N/C(=N\OC(=O)c1ccc2ccccc2c1)c1ccccn1	0.151µM*	?	?	0.58µM*	?
CCNC(=S)NNC(=O)c1cc(C2CC2)nc2ccccc12	12µM*	-0.7%	1.9%	-1.5%	-1.0%
CN(C)S(=O)(=O)c1ccc(C(=O)Nc2nc3ccccc3[nH]2)cc1	?	?	?	?	11.2µM*
Nc1[nH]nc2c1NN(c1ccc(Cl)cc1Cl)N2	12µM*	?	29.7%	?	?
C=C(C)CN(CC)c1nc(N)c2c(N)nc3c(c2c1C#N)CC(=O)N3C12CC3CC(CC(C3)C1)C2	-2.1%	-1.9%	-0.6%	-1.0%	-7.1%
Cc1ccc(-c2cn3c(n2)CCCC3)cc1	-5.8%	-11.0%	-6.1%	0.3%	-24.9%
O=C(N/N=C/c1ccncc1)c1ccc2c(c1)OCO2	26.9µM*	7.9%	15.2%	-6.1%	?
CNC(=S)N/N=C/c1ccc(-c2ccc(C(=O)O)cc2)o1	16.9µM*	?	29.7%	?	·
Cc1ccnc(NC(=O)CCC(=O)c2cccs2)c1	0.338µM*	?	?	?	·
COc1ccc(/C(C)=N/Nc2nc(C)c(C(C)=O)s2)cc1	?	-2.5%	-0.6%	3.4%	·
O=C1OC(c2ccccc2)=C/C1=C/N1CCCCC1	6.01µM*	2.51µM*	2.51µM*	?	?
Cc1ccc(CNC(=O)c2cc(=O)c3cc(C)cc(C)c3o2)cc1	-4.6%	·	·	·	13.5%
C(=C\c1nc(-c2ccccc2)no1)/c1ccccc1	1.35µM*	1.58µM*	0.562µM*	?	10µM*
COc1cccc(/C=N/NC(=S)Nc2cccnc2)c1	15.1µM*	8.4%	7.7%	8.8%	-4.6%
Cc1csc(NC(=O)c2ccc3c(=O)n4c(nc3c2)CCCCC4)n1	8.49µM*	3.55µM*	1.12µM*	15.9%	·
Cc1cccc(C(=O)Nc2ccc(NC(=O)c3ccccc3)cc2)c1	23.9µM*	-0.6%	-0.9%	-6.2%	·
CCOC(=O)c1c(N)sc(C(=O)Nc2ccc3c(c2)OCO3)c1C	0.426µM*	0.316µM*	0.1µM*	0.366µM*	-42.9%
COc1ccc(COc2cccc(C=O)c2)cc1	23.9µM*	?	?	-1.0%	·
O=C(Nc1ccc(N2CCCC2)cc1)c1cccc(Cl)c1	0.675µM*	0.316µM*	0.251µM*	1.16µM*	·
CN(C)c1ccc(/C=N/NC(=O)c2cc(=O)[nH]c3ccccc23)cc1	-12.8%	-2.6%	-0.7%	4.8%	·
N#Cc1ccc(C(=O)NC2=NCCS2)cc1	?	?	?	15.6%	·
CCC1CCc2sc(C(=O)NCc3ccccn3)cc2C1 (stereo not given)	15.1µM*	?	27.6%	?	·
O=C(Nc1ccc(C(=O)N2CCCC2)cc1)c1ccccc1F	?	?	?	8.2µM*	?
O=C(/C=C/c1ccc(O)c(O)c1)OCCc1ccccc1	·	-8.3%[46.1 µM]	-25.0%[46.1 µM]	·	15.8µM*
SMILES	FLuc modulator	NPC1 promoter act	Rab9 promoter act	ELG1 genotox	SMN2 splice enh
O=C(CCN1C(=O)/C(=C/C=C/c2ccccc2)SC1=S)Nc1cccnc1	1.07µM*	25.0%	?	?	?
O=C(Nc1ncccc1O)c1ccc2c(c1)OCO2	?	3.98µM*	3.55µM*	?	·
Cc1ccc(OCCSc2nc(N)cc(N)n2)cc1	23.9µM*	3.16µM*	1.78µM*	?	·
COc1ccc(-c2nc(C#N)c(NCCCN3CCOCC3)o2)cc1	?	2.8%	7.5%	24.3%	-21.0%
CCc1ccc(C(=O)CCC(=O)Nc2ccc(OC)c(S(=O)(=O)N3CCCCC3)c2)cc1	-10.1%	-2.8%	-0.6%	-1.6%	·
COC(=O)c1ccc(/C=N/Nc2nc(C)c(C)s2)cc1	1.07µM*	0.355µM*	0.447µM*	-6.9%	·
Cc1cccc(NC(=O)N2CC(=O)Nc3sc4c(c3C2c2ccccc2)CCCC4)c1C (stereo not given)	-12.2%	·	·	·	·
